Reference: PubChem BioAssay AID1745850 (National Center for Advancing Translational Sciences (NCATS), 2022)
Among all 2,100 compounds or so, about 260 (12%) were called active. Not shown: some 58% with an inconclusive outcome. Calls follow the shape of the dose curve; as a rule, active = well fitted cell-killing curve with a large enough effect; inconclusive = small, poorly fitted or top-dose-only effect, or effect the other way; inactive = flat fitted curve, though single readings scatter. This is one part of the list. Where a call stands in place of a potency, no number is given.

Test: Viability Counterscreen for Confirmatory qHTS for Inhibitors of ATXN expression; also: nearly all actives have a fitted effect of over 50% in size
Conditions: HEK-293 ATXN2-luc cells viability, CellTiter-Fluor, 24 h
Summary of the method: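 Cells with an ATXN2-luciferase reporter were dosed in a dilution series for 24 h at 37 degrees C. Viability was read first with Gly-Phe-AFC at 25 uM final (fluorescence, ex 405/em 540), then SteadyGlo luminescence. Medium-only wells defined 100% inhibition.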
Potency is read from the fitted curve at half-maximal effect.

| SMILES | Potency |
| --- | --- |
| Cc1ccnc(N2C(=O)c3cccc4c([N+](=O)[O-])ccc(c34)C2=O)c1 | inactive |
| COCCNc1nc(-c2cc(C)n(CCc3ccc(OC)cc3)c2C)cs1 | inactive |
| Cc1cc(O)c(C(C)C)cc1N=Cc1ccccc1[N+](=O)[O-] | inactive |
| CC(C)(C)c1ccc(Oc2ccc(N)cc2)cc1 | inactive |
| CCN(CC)C(=O)C1=C(C)N(CCC2=CCCCC2)C(=O)C(CC(=O)NC(c2ccccc2)c2ccccc2)C1 (stereo not drawn) | inactive |
| CC(=O)Oc1ccc(C23c4ccccc4C2(OC(C)=O)c2cc(OC(C)=O)ccc23)cc1 (stereo not drawn) | 28.2 µM (active) |
| COC(=O)c1ccsc1NC(=O)CN1CCN(Cc2ccc3c(c2)OCO3)CC1 | inactive |
| CCC(=O)c1ccc(OCC(O)CN(CCc2ccccc2)Cc2ccccc2)cc1 (stereo not drawn) | inactive |
| CCCCOc1ccccc1NC(=O)Cn1c(-c2nonc2N)nc2ccccc21 | 11.2 µM (active) |
| COc1cc2[nH]c(=O)n(CCCCCC(=O)N3CC=C(c4ccccc4)CC3)c(=O)c2cc1OC | 3.16 µM (active) |
| COc1cc(OC)cc(-c2cc3nc(C)c(CCC(=O)O)c(C)n3n2)c1 | inactive |
| O=C(Nc1nonc1-c1ccc(Cl)cc1)c1ccccc1 | inactive |
| COc1cc(-c2nnc(SCC(=O)N(Cc3ccccc3)C(C)(C)C)o2)cc(OC)c1OC | inactive |
| Cc1cc(OCc2nc(N)nc(N)c2-c2ccc(Cl)c(Cl)c2)ccc1[N+](=O)[O-] | inactive |
| COCCCn1c(N)c(-c2nc3ccccc3n2C)c2nc3ccccc3nc21 | inactive |
| O=[N+]([O-])c1ccc(O)c2ncccc12 | 11.2 µM (active) |
| CNc1nc2c(N)ncnc2n1[C@H]1O[C@@H](CO)[C@H](O)[C@@H]1O | inactive |
| C/C(=N\NC(=O)C(C)n1nc(C)c([N+](=O)[O-])c1C)c1ccccc1O (stereo not drawn) | inactive |
| Cc1ccc(OCC(O)Cn2c(=N)n(CCN3CCCCC3)c3ccccc32)cc1 (stereo not drawn) | 22.4 µM (active) |
| Cc1c(N=C2C=CC(=O)c3ccccc32)c(=O)n(-c2ccccc2)n1C | 28.2 µM (active) |
| CCn1c2ccccc2c2cc(NC(=O)COC(=O)C3CCC(=O)N3)ccc21 (stereo not drawn) | inactive |
| COc1cc(C#Cc2c(-c3cncn3C)n(C)c3ccc(-c4cnc(N5CCOCC5)nc4)cc23)cc(OC)c1 | inactive |
| Cc1cccc(OCCSc2nc3ncnc(N)c3[nH]2)c1 | inactive |
| CCn1c(/C=C/c2ccc([N+](=O)[O-])o2)nc2ccccc2c1=O | 10 µM (active) |
| CCN(CC)c1ccc(/C=C/c2cccc[n+]2C)c(OC)c1 | 12.6 µM (active) |

| SMILES | Potency |
| --- | --- |
| CCn1c(C)cc(C(=O)COC(=O)c2ccccc2[N+](=O)[O-])c1C | inactive |
| CN1CCC(N(C)C(=O)c2ccc(Cl)c(S(=O)(=O)N3CCc4ccccc43)c2)CC1 | inactive |
| O=C(CSCC(=O)Nc1ccccc1)N/N=C/c1c(O)ccc2ccccc12 | inactive |
| COc1ccc(NC2=NCC(Cc3ccc(Br)cc3)S2)cc1 (stereo not drawn) | inactive |
| Cc1ccc(CN(C)C(=O)CN2C(=O)NC(c3ccccc3)(c3ccccc3)C2=O)c(C)c1 | inactive |
| CC(C)(C)c1ccc(OCCn2nc(C(=O)O)c3ccccc3c2=O)cc1 | inactive |
| CCCCCn1c(=O)c2ccccc2n2c(CCl)nnc12 | 25.1 µM (active) |
| Cc1cc(C2=NNC(=NC3CC3)SC2)c(C)n1-c1ccccc1F | inactive |
| O=[N+]([O-])c1cc(Cl)c(O)c2ncccc12 | 11.2 µM (active) |
| Cc1ccc(Sc2nnc(Cc3ccccc3)c3ccccc23)cc1 | inactive |
| Cc1ccc(NC(=O)CNc2cccc(Br)c2)cc1S(=O)(=O)N1CCOCC1 | inactive |
| CN(CCOc1ccc(Br)cc1)CC(O)COc1ccc(C#N)cc1 (stereo not drawn) | inactive |
| CC1CCN(Cc2c(C(=O)N/N=C/c3cc(Br)ccc3O)nnn2-c2nonc2N)CC1 | inactive |
| COc1cc(NC(=O)c2cc(-c3ccccc3)nc3c2cnn3C(C)C)cc(OC)c1OC | inactive |
| O=C(NCC1CCCO1)c1cccc(Oc2ccc([N+](=O)[O-])cc2Cl)c1 (stereo not drawn) | inactive |
| COC(=O)C1=C(C)N(Cc2ccccc2)C(=NCCc2cccnc2)N[C@H]1c1ccc(Br)cc1 | 22.4 µM (active) |
| Cc1ccc(CN2CC(C(=O)Nc3ncc(C)s3)CC2=O)cc1 (stereo not drawn) | inactive |
| Cc1ccc(/C=C2\SC(=S)N(CCCC(=O)Nc3ccc(O)cc3)C2=O)cc1 | inactive |
| Cc1cc(C)c2nc(NNC(=O)c3ccc(S(=O)(=O)N4CC(C)CC(C)C4)cc3)sc2c1 (stereo not drawn) | 11.2 µM (active) |
| O=C(N/N=C/c1ccccc1O)/C(=C/c1ccccc1)CCO | inactive |
| Cc1ccc(SC2=C(Sc3ccc(C)cc3)C(=O)c3ccccc3C2=O)cc1 | inactive |
| O=C(NNc1ccnc2cc(Cl)ccc12)C1CCCCC1 | inactive |
| COc1ccc(C(=O)NC(=C(Cl)Cl)S(=O)(=O)c2ccc(C)cc2)cc1 | inactive |
| C=CCOC(=O)C1=C[C@@H](c2ccc3c(c2)OCO3)C[C@@H](OCCCCO)O1 | inactive |
| COc1ccc(CC(N)c2csc(NC(=O)c3ccccc3OC)n2)cc1 (stereo not drawn) | inactive |

| SMILES | Potency |
| --- | --- |
| CCCc1nc2c(c(=O)c3ccccc3n2C)c(=O)n1C1CCCCCC1 | 28.2 µM (active) |
| Cc1[nH]n(-c2ccccc2)c(=O)c1C=Nc1cccc2cccnc12 | inactive |
| COc1ccc(O)c(/C=N/NC(=O)CSc2nnc(C)n2-c2ccccc2)c1 | inactive |
| COc1ccc(-c2sc3ccc(OC)cc3c2-c2ccc(O)cc2)cc1 | inactive |
| CC(C)C(=O)Nc1ccc(C(=O)N/N=C/c2cc(Br)cc(Br)c2O)cc1 | 28.2 µM (active) |
| CC(C)Nc1nc(-c2ccccn2)nc(-c2ccccc2)c1C#N | inactive |
| CC1(C(=O)NCc2ccco2)CCN1C(=O)C1(c2ccccc2)CC1 (stereo not drawn) | inactive |
| CCOc1cc(/C=C(/C#N)c2nc3ccccc3[nH]2)ccc1Oc1ccc([N+](=O)[O-])cn1 | inactive |
| Cc1ccc(SCCC(=O)N/N=C/c2ccccc2O)cc1 | inactive |
| CCOC(=O)c1ccc(/C=C2/C=C(c3ccccc3)N(c3ccc(Cl)c(C(=O)O)c3)C2=O)cc1 | inactive |
| NC(=S)n1[nH]c(-c2ccc([N+](=O)[O-])cc2)c(N=Nc2cccc(Cl)c2)c1=O | 11.2 µM (active) |
| CC(C)CCNC(=O)COc1cccc2c1OC(C)(C)C2 | inactive |
| O=C(NNC1=Nc2ccccc2SC1)c1ccc(Cl)cc1 | inactive |
| CCCC(=O)N1CCCC(c2cc(C(=O)Nc3ccccc3)no2)C1 (stereo not drawn) | inactive |
| C=CCn1cnc2c(c1=O)c1nc3ccccc3nc1n2/N=C/c1cc(OC)c(OC)c(OC)c1 | 20 µM (active) |
| O=C(COc1ccc(F)cc1)N/N=C/c1cccc2cccnc12 | inactive |
| COc1cccc(NC(=O)CSc2nc3ncc(Br)cc3[nH]2)c1 | inactive |
| O=C(CCCN1C(=O)S/C(=C\c2ccccc2)C1=O)NNC(=O)c1ccccc1O | inactive |
| Cc1cccc(N2CCN(C(=O)CNC(=O)Cc3ccccc3)CC2)c1C | inactive |
| O=C1c2cccc3cc([N+](=O)[O-])cc(c23)C(=O)N1CCN1CCCC1 | 3.16 µM (active) |
| c1cc2c(cc1-c1cnc3n1CCC3)OCCO2 | inactive |
| O=c1c(Cc2ccccc2)c(O)nc2n1CCS2 | inactive |
| Cc1ccc(S(=O)(=O)/C(=C/Cl)NC(=O)c2ccccc2)cc1 | 22.4 µM (active) |
| c1ccc2c(c1)c1c(c3ccccc32)CN2CCCC2C1 (stereo not drawn) | inactive |
| O=C(Nc1c(Cl)cccc1Cl)Oc1cccc2cccnc12 | inactive |

| SMILES | Potency |
| --- | --- |
| S=C(Nc1ccccc1)Nc1ccc(OCc2ccc(Cl)cc2Cl)cc1 | inactive |
| CCCCC(=O)N(CCOC)c1nnc(-c2ccccc2C)s1 | inactive |
| O=C(Nc1nc(-c2ccc(F)c(F)c2)cs1)Nc1ccc(F)cc1F | 2.82 µM (active) |
| O=C(N/N=C\c1cc(Br)ccc1O)c1ccc(S(=O)(=O)N2CCCCC2)cc1 | inactive |
| COc1ccc2c(Cl)c(C(=O)NN)sc2c1 | inactive |
| CC(=O)Nc1ccc(Nc2c3ccccc3nc3ccccc23)cc1 | 17.8 µM (active) |
| O=C(Nc1cccc2cccnc12)c1csc(COCCO)n1 | inactive |
| CCN1CCS/C1=C\C=C\C1=[N+](CC)CCS1 | 25.1 µM (active) |
| CN1C/C(=C/c2cccnc2)C(=O)/C(=C/c2cccnc2)C1 | inactive |
| COc1ccc(-c2cc(NC=O)c3ncc(-c4cccc(C(=O)NCCN(C)C)c4)n3c2)cc1 | inactive |
| CCCCC/C=C/C1=CC(=O)C[C@H](c2ccc(OC)c(OC)c2)C1 | inactive |
| O=C(CN1CCN(C(=O)c2ccc(-c3nc4ccccc4s3)o2)CC1)Nc1ccccc1Cl | 3.55 µM (active) |
| CC(=O)C(C(C)=O)c1c(Cl)c(O)c(O)c2c(C(=O)c3ccccc3)coc12 | 12.6 µM (active) |
| CCc1cc(C)cc(OCCNC(=O)c2cncc(Br)c2)c1 | inactive |
| COc1ccc(Nc2nc(N3CCCC3)c3ccccc3n2)cc1 | 35.5 µM (active) |
| COc1cccc(NC(=O)/C=C/c2ccc(S(=O)(=O)N3CCOCC3)cc2)c1 | inactive |
| CCCC/C(C)=N/NC(=O)c1cn(-c2ccccc2)nc1-c1ccccc1 | inactive |
| Cc1ccc(-c2nc3ccc(Cl)cn3c2CC(C)(C)C)cc1 | inactive |
| Cc1nn(-c2ccccc2)c(N2CCCC2)c1/C=N/NC(=O)c1cc2ccccc2cc1O | inactive |
| CCn1c2ccccc2c2cc(/C=N/n3cnnc3)ccc21 | inactive |
| Cc1cc(C(=O)CN2C(=O)c3ccccc3S2(=O)=O)c(C)n1CC1CCCO1 (stereo not drawn) | inactive |
| Cc1cc(C)c(C(=O)N2CCCC(N3CCN(c4cccc(C(F)(F)F)c4)CC3)C2)o1 (stereo not drawn) | inactive |
| NCCCCCc1nnc(SCc2ccccc2Cl)o1 | inactive |
